The values that follow come from PubChem BioAssay AID1671192 (National Center for Advancing Translational Sciences (NCATS), 2021).

Records with an inconclusive call do not appear. Active and inactive are the calls of the source. Calls come from the whole dose curve; as a rule, active = well fitted curve in the direction sought with a large enough effect; inconclusive = small, poorly fitted or top-dose-only effect, or another doubt; inactive = no such curve, though single readings can be large or run the other way.

This assay deals with Polyunsaturated fatty acid lipoxygenase ALOX15 (Homo sapiens) (UniProt P16050). Nature of the assay: Counterscreen qHTS for inhibitors of human arachidonate 12S-lipoxygenase (ALOX12): ALOX15 Assay. As to conditions: purified ALOX15 enzyme activity; series mostly up to 110 µM. A digest of the protocol: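 Xylenol orange–ferric complex formation, read as the 573 nm to 405 nm absorbance ratio, tracks product from 50 uM arachidonic acid turned over for 30 min at RT. Enzyme is 40 nM ALOX15, pH 7.5 HEPES buffer, compound-preincubated 15 min.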
Sequence of Polyunsaturated fatty acid lipoxygenase ALOX15 (Homo sapiens) (P16050 whole entry, looked up): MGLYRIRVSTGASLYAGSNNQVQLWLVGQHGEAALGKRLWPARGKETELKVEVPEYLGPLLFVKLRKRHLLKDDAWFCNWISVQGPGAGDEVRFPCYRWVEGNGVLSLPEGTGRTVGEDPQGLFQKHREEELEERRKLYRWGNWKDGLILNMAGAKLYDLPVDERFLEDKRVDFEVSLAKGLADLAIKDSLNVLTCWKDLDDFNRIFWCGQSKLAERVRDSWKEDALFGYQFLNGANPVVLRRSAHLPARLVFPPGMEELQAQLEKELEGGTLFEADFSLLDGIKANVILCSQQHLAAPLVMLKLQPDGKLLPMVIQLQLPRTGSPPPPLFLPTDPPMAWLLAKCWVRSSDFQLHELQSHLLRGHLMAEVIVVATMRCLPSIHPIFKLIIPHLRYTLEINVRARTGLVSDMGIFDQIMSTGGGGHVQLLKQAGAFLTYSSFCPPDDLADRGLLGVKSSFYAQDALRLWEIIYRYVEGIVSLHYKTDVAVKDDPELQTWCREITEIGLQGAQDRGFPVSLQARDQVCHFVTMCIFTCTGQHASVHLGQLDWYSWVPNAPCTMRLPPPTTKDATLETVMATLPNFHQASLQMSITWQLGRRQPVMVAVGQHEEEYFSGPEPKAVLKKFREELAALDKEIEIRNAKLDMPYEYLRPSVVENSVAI
(In general: The purpose of a counterscreen is to sort out artefacts and off-target activity.)
Take `COc1ccc(N2CC3CCC(C2)N3C(=O)c2ccc3c(c2)OCO3)cc1`: the outcome was inactive.
Next, `O=c1[nH]c(C2CCCN(Cc3ccc(-c4cc(F)cc(F)c4)cc3)C2)nc2ccc(F)cc12` (stereo not drawn): “inactive”; `Cc1cc(C(=O)NCc2ccc(F)cc2)c2c(C3CCCNC3)noc2n1` (stereo not drawn): “inactive”; `COc1ccc(-c2nc(C3CC3)nc3c2CN(C(=O)c2ccccc2OC)CC3)cc1`: “inactive”.
As for `O=C1NCc2ccccc2CC12CCN(Cc1ccccc1Cl)C2` (stereo not drawn), the compound was called inactive.
The value for `NCCC(=O)N1CCCC2(Cc3ccccc3CN2C(=O)c2ccccc2)C1` (stereo not drawn) was “inactive”; that for `Cc1ccc(CN2CCC3(CC2)Cc2ccccc2CNC3=O)cc1C` was “inactive”; that for `COc1ccc(-c2nc(C3CC3)nc3c2CCN(Cc2ccc(C#N)cc2)CC3)cc1` was “inactive”.
For the compound `COc1cccc(N2C(=O)NC(=NC3CCCCC3)C23CCCN([S+](=O)([O-])c2cccs2)C3)c1` (stereo not drawn), the result was inactive.
Next, `COCCNc1ncnc2c1CN(C1CCCNCC1)C(=O)CN2C` (stereo not drawn): “inactive”.
Next, `CC(C)OCCCNc1ncnc2c1CN(C1CCCNCC1)C(=O)CN2C` (stereo not drawn): “inactive”; `Cc1noc(C)c1S(=O)(=O)N1CCC(N2CCOC2=O)CC1`: “inactive”; `Cc1ccc2nc(C3CCN(Cc4cccs4)CC3)[nH]c(=O)c2c1`: “inactive”.
Next, `O=C(O)c1cccc(-c2ccc(OC(F)(F)F)cc2)c1`: “inactive”; `CNCc1cccc(Oc2ccccc2)c1`: “inactive”; `Cc1cc(C(=O)NCc2ccc(F)cc2)c2c(C3CCNC3)noc2n1` (stereo not drawn): “inactive”.
Regarding `CNC(c1ccccc1)c1ccccc1`, the compound was called inactive.
Next, `O=c1[nH]c(C2CCCN(Cc3cccc(-c4cccs4)c3)C2)nc2ccc(F)cc12` (stereo not drawn): “inactive”; `CN1CC(=O)N(C2CCCNCC2)Cc2c1ncnc2N1CCc2ccccc2C1` (stereo not drawn): “inactive”.
The value for `COc1ccc(C(=O)N2CCc3nc(C4CC4)nc(-c4ccc(OC)cc4)c3C2)cc1` was “inactive”; that for `C[S+](=O)([O-])N1CCCC(c2nnc3n2CCNC3)C1` (stereo not drawn) was “inactive”.
Next, `CN(C)C(=O)N1CCn2c(nnc2-c2cncc(Br)c2)C1`: “inactive”.
Consider `CN1CC(=O)N(C2CCCNCC2)Cc2c(NCCc3ccccc3F)ncnc21` (stereo not drawn), for which the call was inactive.
Turning to `c1cc(NCCN2CCCC2)ccn1`, the compound was called inactive.
Next, `Cc1cc(C)cc(CN2CCC3(Cc4ccccc4CNC3=O)C2)c1` (stereo not drawn): “inactive”.
The value for `N#Cc1ccc(CN2CCC3(CC(c4cccc(C(F)(F)F)c4)=NO3)C2)cc1` (stereo not drawn) was “inactive”; that for `O=C(N1CCOCC1)N1CCN(c2ccc(Cl)nn2)C(=O)C1` was “inactive”; that for `CC(=O)NC1CC2(CCN(C(=O)Cc3c(C)noc3C)CC2)Oc2ccccc21` (stereo not drawn) was “inactive”.
Next, `CN1CC(=O)N(C2CCNCC2)Cc2c(NC3CCCCC3O)ncnc21` (stereo not drawn): “inactive”.
For the compound `CC(C)NC(=O)NC1CC2(CCN(Cc3ccc(O)cc3)CC2)c2ccccc21` (stereo not drawn), the outcome was inactive.
Next, `COc1ccc(CC(=O)N2Cc3ccccc3CC3(CCCN(C)C3)C2)cc1` (stereo not drawn): “inactive”; `O=C(O)CCC(=O)N1Cc2ccccc2CC2(CCCN2Cc2cccnc2)C1` (stereo not drawn): “inactive”.
Consider `CN1CCC(C(=O)N2Cc3ccccc3OC3(CCN(C(=O)N(C)C)CC3)C2)CC1`, for which the call was inactive.
The value for `CN1CC(=O)N(C2CCNCC2)Cc2c1ncnc2N(C)Cc1ccc(F)cc1` was “inactive”; that for `CC(C)c1nc2c(c(-c3ccc(Cl)cc3)n1)CCN(C(=O)c1ccc3c(c1)OCO3)CC2` was “inactive”.
The value for `O=C(NC1CCCC1)c1cc(C2CC2)nc2onc(C3CCCN3)c12` (stereo not drawn) was “inactive”.
The value for `CN(C)CCC(=O)N1Cc2ccccc2CC2(CCCN(C)C2)C1` (stereo not drawn) was “inactive”; that for `NCc1ccc(-c2cc(C(F)(F)F)ccc2Cl)cc1` was “inactive”.
